Screens (PubChem)
The list is not random: actives were taken first. Their share in the collection is about 10%.
HP1b binding inh: HTS for Inhibitors of HP1-beta Chromodomain Interactions with Methylated Histone Tails; hit rate 0.56% among 390,000; Potency, µM (highest dose often 114 µM), for the others: at the top dose activity change, negative = inhibition, hits mostly inhibitors; AlphaScreen HP1-beta / biotin-H3K9me3 peptide binding; Chromobox protein homolog 1 (Homo sapiens), P83916; note: potency is the fitted concentration of half-maximal effect; nearly all actives have a fitted effect of over 70% in size
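Compound inhibition of the preformed complex between 50 nM HP1-beta and 50 nM biotinylated H3K9me3 peptide was read by AlphaScreen. Buffer was PBS pH 7.4 with 0.01% Tween-20. Incubations ran 30 min at room temperature, with 10 ug/mL donor/acceptor beads.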
G9a inh: qHTS Assay for Inhibitors of Histone Lysine Methyltransferase G9a. Histone-lysine N-methyltransferase EHMT2 (Homo sapiens), Q96KQ7. G9a H3K9 monomethylation, AlphaScreen, 2 h. Potency, µM (doses to about 102 µM), without a hit: at the top dose activity, negative = inhibition, actives largely listed as inhibitors. hit rate 8.8% among 350,000. AID 504332, 2011; note: potency is the fitted concentration of half-maximal effect; % is set by controls: 0 for no effect and ±100 for the full control effect; nearly all actives have a fitted effect of over 75% in size
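Quantitative HTS format: methyltransferase activity on a biotin-tagged H3K9 peptide is measured by AlphaScreen, using a rabbit anti-monomethyl-H3K9 antibody with streptavidin donor and anti-IgG acceptor beads. Final levels are 20 nM enzyme, 500 nM peptide, 20 uM SAM; 2 h RT.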
CtBP-E1A blk: qHTS Assay for Inhibitors of the CtBP/E1A Interaction | CtBP / adenovirus E1A interaction (AlphaScreen) | AlphaScreen GST-E1A/His-CtBP binding, 1536-well; hits give low values | activity change, % (no concentration beside the values) | hit rate 0.49% among 340,000 | AID 651724, 2012; in the data active = activity change below about -65%; inconclusive = mostly about -30% to -63%; note: % is set by controls: 0 for no effect and ±100 for the full control effect
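GST-E1A and His-tagged CtBP (125 nM each as 5X stock) were preincubated with pin-transferred compound for 2 h at 37 °C in the dark, then glutathione donor and nickel acceptor beads were added for 1 h before AlphaScreen reading.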
JMJD2A Tudor: qHTS Assay for Inhibitors of JMJD2A-Tudor Domain; hit rate 4.4% among 390,000; AID 504339, 2011; Potency, µM (titrated, usually from 114 µM), without a hit: at the highest dose activity change, negative = inhibition, usual class: inhibitors; AlphaScreen JMJD2A-Tudor / H3K4me3 peptide binding; note: potency is the fitted concentration of half-maximal effect; % is set by controls: 0 for no effect and ±100 for the full control effect; nearly all actives have a fitted effect of over 50% in size
BAZ2B inh: qHTS Assay for Inhibitors of BAZ2B | Bromodomain adjacent to zinc finger domain protein 2B (Homo sapiens), Q9UIF8 | AlphaScreen BAZ2B-H3K14Ac peptide displacement | Potency, µM (series often up to 114 µM), without a hit: at the highest dose activity change, negative = inhibition, actives largely listed as inhibitors | hit rate 4.4% among 360,000; note: potency is the fitted concentration of half-maximal effect; % is set by controls: 0 for no effect and ±100 for the full control effect; nearly all actives have a fitted effect of over 60% in size
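Compounds, titrated to a top concentration of 110 uM, were incubated 30 min at room temperature with preformed BAZ2B/acetyl-K14 H3 peptide complex (50 nM each). Proximity signal was measured by AlphaScreen after 20 min with beads.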
Six1-Eya2 blk: qHTS Assay for Inhibitors of the Six1/Eya2 Interaction; Homeobox protein SIX1 (Homo sapiens) + Protein phosphatase EYA2 (Homo sapiens), …; AlphaScreen GST-Six1/His-Eya2 binding, biochemical; hits give low values; activity change, % (concentration not given with the values); hit rate 0.56% among 360,000; in the data active = activity change below about -65%; inconclusive = mostly about -30% to -63%; note: % is set by controls: 0 for no effect and ±100 for the full control effect
Target sequence (O00167 whole entry, looked up): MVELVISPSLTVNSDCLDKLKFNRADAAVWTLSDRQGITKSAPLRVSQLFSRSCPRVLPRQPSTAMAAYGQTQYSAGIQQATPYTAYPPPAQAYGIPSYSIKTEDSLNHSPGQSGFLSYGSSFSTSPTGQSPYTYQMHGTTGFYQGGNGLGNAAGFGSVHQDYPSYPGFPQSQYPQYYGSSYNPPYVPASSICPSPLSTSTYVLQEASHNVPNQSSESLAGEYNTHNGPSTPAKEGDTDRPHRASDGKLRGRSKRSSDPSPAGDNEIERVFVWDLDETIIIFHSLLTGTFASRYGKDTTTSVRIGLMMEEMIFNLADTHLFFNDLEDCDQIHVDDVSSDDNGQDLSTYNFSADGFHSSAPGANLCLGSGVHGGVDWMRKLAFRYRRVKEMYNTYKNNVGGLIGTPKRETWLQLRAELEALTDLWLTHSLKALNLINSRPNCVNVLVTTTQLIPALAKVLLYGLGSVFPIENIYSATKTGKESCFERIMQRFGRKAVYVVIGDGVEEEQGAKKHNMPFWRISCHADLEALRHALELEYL
Target sequence (Q15475 whole entry, looked up): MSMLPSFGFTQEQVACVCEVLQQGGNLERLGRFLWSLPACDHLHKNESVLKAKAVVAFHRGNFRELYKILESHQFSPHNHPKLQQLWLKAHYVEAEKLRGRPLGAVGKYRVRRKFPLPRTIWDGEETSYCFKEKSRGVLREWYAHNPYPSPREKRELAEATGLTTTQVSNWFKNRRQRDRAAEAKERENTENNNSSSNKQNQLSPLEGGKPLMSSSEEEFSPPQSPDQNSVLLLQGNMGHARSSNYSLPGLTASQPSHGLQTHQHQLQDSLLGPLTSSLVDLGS
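Six1/Eya2 binding was read as AlphaScreen signal after compounds were pinned into GST-Six1 plus His-tagged Eya2 (5X stock 250/500 nM) in pH 8.0 Tris/NaCl/TCEP buffer, beads added, then incubated 1 h, 37 C, dark.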
Active calls of the source: *; ? = inconclusive; . = no result shown; [ ] = another dose, or the depositor's remark. Unless noted, calls come from the whole dose curve; as a rule, active = well fitted inhibition curve with a large enough effect; inconclusive = small, poorly fitted or top-dose-only effect; inactive = no such curve, though single readings can be large or run the other way.

SMILES | HP1b binding inh | G9a inh | CtBP-E1A blk | JMJD2A Tudor | BAZ2B inh | Six1-Eya2 blk
COCCn1c(CCc2ccccc2)n[nH]c1=S | 14% | -7% | -9 | ? | 0% | -10
O=C1CC(Sc2cccs2)C(=O)N1c1ccccc1 (stereo not given) | 34% | . | -3 | 1% | -1% | -2
O=C(Cn1c(=O)n(-c2ccc(F)c(Cl)c2)c(=O)c2sc3ccccc3c21)NC1CCCC1 | 40% | -31%[59 µM] | . | -2% | 4% | .
Nc1nc(N)c2ncc(C(=O)CCc3ccccc3)nc2n1 | -26% | 40µM* | 0 | 14µM* | ? | -7
COc1ccc(NC(=O)CSc2nnc(-c3ccco3)c(-c3ccco3)n2)cc1OC | ? | 7.1µM* | ? | ? | -9% | ?
Cc1cccc(NC2=C(NCCO)C(=O)c3ccccc3C2=O)c1 | 20µM* | 32µM* | -24 | 56µM* | 20µM* | -67*
CC(=O)c1cccc(NC(=O)c2nc(-c3ccccc3)n(-c3cccc(Cl)c3)n2)c1 | 11% | -10%[59 µM] | . | -18% | -2% | .
COCCNC(=O)/C(C#N)=C/c1ccccc1Br | -3% | 4% | -7 | 18µM* | -13% | 10
Cc1c(C(=O)NCC2COc3ccccc3O2)oc2ccc(S(=O)(=O)N3CC(C)CC(C)C3)cc12 (stereo not given) | 4% | -47%[2.33 µM] | 7 | -14% | 12% | -1
COc1ccc(OCC(O)CN2CCCC2)cc1 (stereo not given) | -22% | . | . | 79µM* | ? | 2
CSC(=Nc1ccccc1)C1=C(O)COC1=O | 34% | ? | 8 | -24% | -6% | 11
COC(=O)c1c(NC(=O)CCC(=O)O)sc2c1CCCCC2 | -14% | ? | 6 | -9% | -17% | 4
Cc1ccc(S(=O)(=O)CNC(=S)c2cccc(C)c2)cc1 | ? | 10µM* | 4 | -31% | -7% | 1
CCC1CCCCN1S(=O)(=O)c1ccc(C(=O)Nc2sc3c(c2C(N)=O)CCC3)cc1 (stereo not given) | 14%[57 µM] | 0%[59 µM] | . | -26% | -3% | .
CCN(c1ccc(Cl)cc1)S(=O)(=O)c1nnc(NC(=O)C2CCCCC2)s1 | 70% | 27%[59 µM] | . | -3% | 1% | .
Cc1ccc(C)c(NC(=O)CCCn2nc(C)c3sc4ccccc4c3c2=O)c1 | 47% | -43%[59 µM] | . | -5% | -38% | .
COc1ccc(-c2ccc(SCC(=O)c3ccccc3)nn2)cc1OC | 18% | 50µM* | -13 | -21% | -18% | -24
Cc1cccc(N(C(=O)CS(=O)CC(=O)Nc2ccc3c(c2)OCO3)C(C)C(=O)NC2CCCC2)c1C (stereo not given) | 23% | 56µM* | . | -5% | -28% | -1
COCc1cc(=O)n2[nH]c(N)nc2n1 | 26% | . | -10 | -31% | 50µM* | 2
Cc1[nH]c2ccc(-c3n[nH]c(=S)n3Cc3ccccc3)cc2c1C | 9% | 7.9µM* | -22 | ? | ? | ?
CCOc1ccccc1NC(=O)C1CCN(S(=O)(=O)c2ccccc2)CC1 | 16% | -8%[59 µM] | . | -13% | 0% | .
COc1ccc(OCC(=O)N/N=C/c2cccn2-c2cccc(C(=O)O)c2)cc1 | ? | 35µM* | -8 | 45µM* | 79µM* | -21
COc1ccc(OC)c(CCNC(=O)c2cnn(-c3ccccc3)c2-n2cccc2)c1 | -2% | -8%[59 µM] | . | ? | -39% | .
Cn1c(=O)n(C)c2cc(NC(=O)CCc3ccccc3)c(Br)cc21 | 30% | . | 11 | -3% | 50µM* | -1
COc1ccc(OC)c(NS(=O)(=O)c2ccc3[nH]c4c(c3c2)CCCCC4)c1 | -21% | -36%[59 µM] | . | ? | ? | .
SMILES | HP1b binding inh | G9a inh | CtBP-E1A blk | JMJD2A Tudor | BAZ2B inh | Six1-Eya2 blk
COc1cc(OC)cc(-c2nnc(SCC(=O)N3CCCC3)o2)c1 | 25% | 10%[59 µM] | -1 | -9% | 7% | 3
Cc1cc(Cl)ccc1NC(=O)CN1C(=O)CSc2ccc(S(=O)(=O)N(C)C)cc21 | 18% | -1%[59 µM] | . | -9% | -3% | .
COc1cc(SC#N)ccc1N=Cc1c(C)[nH]n(-c2ccc(C)cc2C)c1=O | 7% | 13µM* | -19 | -28% | -38% | -30
NC(=O)/C(=C/c1ccco1)C(N)=S | -7% | 18µM* | -1 | ? | -17% | 0
COc1ccccc1-c1sc2cc3c(cc2c1C#Cc1cncn1C)OCO3 | -29% | . | . | 20µM* | . | -15
COc1ccc(-n2c(SCC(=O)NCc3ccc(Cl)cc3)nc3ccsc3c2=O)cc1 | 29% | -29%[59 µM] | . | -8% | -10% | .
Cc1cccc(Cn2c(=O)n(-c3ccc(Cl)c(Cl)c3)c(=O)c3c(C)c(C)sc32)c1 | 35% | 2%[59 µM] | . | -3% | 0% | .
COc1ccccc1N1CCN(c2ncnc3onc(C)c23)CC1 | 15% | -4%[59 µM] | . | 3% | 1% | .
CCCCC(=O)N1CCN(c2ccc(OC)cc2[N+](=O)[O-])CC1 | -15% | ? | 8 | -30% | ? | -21
Cc1ccccc1C(=O)Nc1sc(C)c(C)c1C(=O)c1ccccc1 | ? | 10µM* | ? | ? | ? | -23
O=C(CNC(=O)c1ccncc1)N/N=C/c1ccccn1 | 8% | -31% | ? | ? | 79µM* | -8
CCc1nnc(SCc2cc(C)ccc2C)c2cc3sc(C)cc3n12 | 44% | 10µM* | . | 3% | 2% | .
Cc1ccc(OCC(=O)N(Cc2ccc(N(C)C)cc2)C2CCS(=O)(=O)C2)cc1 (stereo not given) | -15% | 40µM* | 1 | ? | ? | -1
O=C(N/N=C/c1ccc(O)c([N+](=O)[O-])c1)c1ccncc1 | 29% | . | 8 | -14% | 23% | -11
CCOc1cc(/C=N/Nc2nnc(C)n2N)ccc1OC(C)=O | 45% | 45µM* | -28 | 9% | -14% | -6
CCN(C(=O)CCn1cnc2onc(-c3ccc(F)cc3)c2c1=O)c1ccc(OC)cc1 | 34% | -8%[59 µM] | . | -23% | 8%[57.1 µM] | .
Cc1cc(-c2cccnc2)c(C#N)c(SCc2cccc(F)c2)n1 | 39% | 40µM* | 9 | -15% | 4% | 4
CCOC(=O)c1c(NC(=O)CCCOc2ccc(Cl)cc2)sc2c1CCC2 | 14% | -27%[59 µM] | . | 25% | -27% | .
